# Measured values published in ChEMBL document CHEMBL3988442, “University of Dundee, Small-Polar-MMV Screening Library” (2021).
# Target: AMP-activated protein kinase, AMPK (Homo sapiens) (UniProt P54646+O43741+P54619+Q9UGJ0+Q9Y478+Q13131+Q9UGI9)
# Test: AMP-dependent Kinase enzyme assay. An in vitro enzyme assay that detects ADP turnover that is directly proportional to AMPK activity. This uses naive AMPK that is activated during the assay with MK-8722
# Format: functional
# Set-up: scale not given: direction of the effect not stated beside the values
# Conditions: 30 µM
row,SMILES,Percent Effect [%]
1,Cn1cnc(S(=O)(=O)N2CCCCc3ccccc32)c1,-0.149
2,N[C@H]1CN(C(=O)c2ccc3[nH]c(CO)nc3c2)C[C@@H]1c1ccccc1,3.57
3,OCCCNc1cccc(COC2CCCCC2)c1,-15.3
4,Cc1cc(CN(C)C(=O)CNS(=O)(=O)c2cccs2)no1,7.18
5,CC(C)(CNC(=O)c1ccco1)CNC(=O)c1ccco1,-2.53
6,CCNC(=O)C1CCN(Cc2ccc(C(=O)Nc3cnns3)cc2)C1 (centres undefined),1.07
7,O=C(CCN1CCOCC1)Nc1cccc(CNCc2cccs2)c1,-8.77
8,CC(C)Oc1cccc(F)c1C(C(=O)O)N1CCCC1 (centres undefined),8.59
9,CC(O)CN1CCN(C(=O)CCOc2ccccc2F)CC1 (centres undefined),-1.3
10,Cc1ccc(O)c(C(=O)N2CCC3(CCCNC3)C2)c1 (centres undefined),11.1
11,Cc1nccn1CCCN1CCC(c2nccn2CC2CCC2)CC1,-9.78
12,O=C(NCCN1CCNC1=O)c1cnc(-c2cccnc2)nc1,6.47
13,Cc1cccc(C)c1Nc1noc2c1CN(C(=O)c1cn(C)cn1)CC2,17.2
14,CN(C)c1nc(N)nc(CN2CCC(c3ccccc3)CC2)n1,-6.86
15,Cc1cn2nc(N(C)C3CCCN(c4cccnn4)C3)sc2n1 (centres undefined),2.94
16,CCc1ccccc1Nc1noc2c1CN(C(=O)c1ccn(C)n1)CC2,-1.29
17,COC(=O)c1ncccc1N1CCCCC1,2.81
18,CN(C)C(=O)CN1CCC(c2c(C(N)=O)sc3ncccc23)C1 (centres undefined),14.7
19,COCC(=O)N1CCCC1(C(=O)N(C)C)c1cnccn1 (centres undefined),6.8
20,CN(C)c1ncccc1CNC(=O)CCNc1ncccn1,-6.85

row,SMILES,Percent Effect [%]
1,CC(C)C(C)NC(=O)Nc1cccc(OCC#N)c1 (centres undefined),-3.11
2,CCC[C@H]1CN(c2cncc(C(=O)N(C)C)n2)C[C@@H]1N(C)C,9.69
3,c1ccc(CCN2CCC(OCC3CCCCO3)CC2)nc1 (centres undefined),11.2
4,O=C(NCC(O)Cc1ccccc1)c1ccc2[nH]c(=O)[nH]c2c1 (centres undefined),11.7
5,COCC[C@]1(O)CCN(Cc2ccccn2)C[C@H]1C,5.38
6,O=C1NCCN2CCN(Cc3ccc(Cl)c(Cl)c3)CC12 (centres undefined),-0.338
7,OCCc1cc(C2CCCN2c2ncccn2)n[nH]1 (centres undefined),11.9
8,CN1CC=C(CCN(C)C(=O)CCc2ccccc2)CC1,-0.771
9,CCOCC(C)(C)NC(=O)Nc1cc(F)ccc1OC,1.04
10,Cc1ccc(O)c(CN2CCCCC2CCN2CCOCC2)c1 (centres undefined),8.46
11,O=C1CN(Cc2cn(CC3CCN(C4CCSCC4)CC3)nn2)CCN1,-3.51
12,CCN1CC(c2ccccc2)CC2(CCN(Cc3ncc[nH]3)CC2)C1 (centres undefined),-6.2
13,CN(Cc1ccc([S+](C)[O-])cc1)c1cncc(Br)c1 (centres undefined),13.9
14,COc1cc(F)ccc1NC(=O)NC(C)C(=O)NC(C)(C)C (centres undefined),-11.6
15,COC(=O)c1cccc(S(=O)(=O)NCC(c2ccco2)N2CCCC2)c1 (centres undefined),-6.45
16,COCCn1ccnc1C1CCN(C(=O)CSc2nnc(C)s2)CC1,7.22
17,COCc1cc(NCCCSc2nnc(C)s2)ncn1,8.32
18,COc1ncccc1-c1cc(C(=O)NC2CC2)ccn1,-1.79
19,Cc1cccc(C(C(=O)NC(C)(C)CN2CCOCC2)N(C)C)c1 (centres undefined),-14.1
